What was measured:
[1] = target: T1, Serine/threonine-protein kinase Nek9 (Homo sapiens) (UniProt Q8TD19); conditions: at 1 µM;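 further: each value is a mean percent inhibition of NEK9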
T1 sequence (whole entry): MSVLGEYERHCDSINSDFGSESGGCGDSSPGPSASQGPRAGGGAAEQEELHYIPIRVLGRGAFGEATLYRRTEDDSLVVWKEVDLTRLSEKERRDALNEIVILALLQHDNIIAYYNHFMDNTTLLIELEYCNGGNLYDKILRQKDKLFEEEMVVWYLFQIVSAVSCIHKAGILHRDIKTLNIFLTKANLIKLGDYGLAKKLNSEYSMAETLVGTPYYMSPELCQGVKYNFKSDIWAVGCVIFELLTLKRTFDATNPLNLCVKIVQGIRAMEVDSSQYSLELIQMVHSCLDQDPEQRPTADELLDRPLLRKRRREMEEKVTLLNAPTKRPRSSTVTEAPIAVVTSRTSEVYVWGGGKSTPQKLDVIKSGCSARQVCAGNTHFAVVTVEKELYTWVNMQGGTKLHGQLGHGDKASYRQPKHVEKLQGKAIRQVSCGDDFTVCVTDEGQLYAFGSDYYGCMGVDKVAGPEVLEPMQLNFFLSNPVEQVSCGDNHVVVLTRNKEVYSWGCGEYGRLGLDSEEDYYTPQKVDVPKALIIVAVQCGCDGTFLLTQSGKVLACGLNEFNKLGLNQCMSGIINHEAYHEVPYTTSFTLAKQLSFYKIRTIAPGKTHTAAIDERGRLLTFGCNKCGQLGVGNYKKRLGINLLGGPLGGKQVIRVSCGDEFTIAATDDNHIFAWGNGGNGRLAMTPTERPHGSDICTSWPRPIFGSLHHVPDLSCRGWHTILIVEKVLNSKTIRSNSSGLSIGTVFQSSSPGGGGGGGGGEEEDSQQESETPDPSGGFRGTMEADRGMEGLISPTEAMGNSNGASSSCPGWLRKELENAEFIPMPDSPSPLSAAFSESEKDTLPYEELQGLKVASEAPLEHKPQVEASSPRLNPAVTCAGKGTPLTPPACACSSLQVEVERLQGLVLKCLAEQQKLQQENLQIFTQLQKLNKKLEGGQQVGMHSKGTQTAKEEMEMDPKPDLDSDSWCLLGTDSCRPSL

[2] = target: Serine/threonine-protein kinase PLK1 (Homo sapiens) (UniProt P53350); conditions: at 0.1 µM
[3] = target: Serine/threonine-protein kinase PLK1 (Homo sapiens) (UniProt P53350); conditions: at 1 µM
[4] = target: T2, Dual specificity protein kinase TTK (Homo sapiens) (UniProt P33981); conditions: at 0.1 µM
T2 sequence (whole entry): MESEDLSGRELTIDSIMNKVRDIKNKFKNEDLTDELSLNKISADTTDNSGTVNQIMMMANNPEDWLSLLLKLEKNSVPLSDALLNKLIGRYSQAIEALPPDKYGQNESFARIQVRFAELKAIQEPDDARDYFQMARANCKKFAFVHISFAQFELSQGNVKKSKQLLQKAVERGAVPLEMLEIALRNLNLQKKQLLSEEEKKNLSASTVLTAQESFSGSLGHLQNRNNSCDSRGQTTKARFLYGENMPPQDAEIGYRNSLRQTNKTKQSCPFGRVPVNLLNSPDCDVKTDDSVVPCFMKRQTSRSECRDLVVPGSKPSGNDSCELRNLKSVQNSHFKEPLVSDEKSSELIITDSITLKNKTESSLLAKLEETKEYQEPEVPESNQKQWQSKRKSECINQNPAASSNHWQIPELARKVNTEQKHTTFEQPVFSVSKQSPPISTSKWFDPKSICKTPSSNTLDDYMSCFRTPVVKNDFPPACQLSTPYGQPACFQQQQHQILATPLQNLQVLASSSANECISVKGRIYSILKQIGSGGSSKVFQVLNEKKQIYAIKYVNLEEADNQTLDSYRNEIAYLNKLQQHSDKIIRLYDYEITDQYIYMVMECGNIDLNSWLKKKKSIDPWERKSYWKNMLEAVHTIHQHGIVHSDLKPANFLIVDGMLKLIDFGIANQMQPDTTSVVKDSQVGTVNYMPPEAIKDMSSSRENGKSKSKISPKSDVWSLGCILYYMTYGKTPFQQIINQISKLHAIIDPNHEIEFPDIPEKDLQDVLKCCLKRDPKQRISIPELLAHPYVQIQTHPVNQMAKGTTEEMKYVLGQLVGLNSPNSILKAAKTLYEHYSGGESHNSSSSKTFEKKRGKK

[5] = system: T3, Receptor-type tyrosine-protein kinase FLT3 (Homo sapiens), P36888 [D835Y]; conditions: at 1 µM
T3 sequence (whole entry): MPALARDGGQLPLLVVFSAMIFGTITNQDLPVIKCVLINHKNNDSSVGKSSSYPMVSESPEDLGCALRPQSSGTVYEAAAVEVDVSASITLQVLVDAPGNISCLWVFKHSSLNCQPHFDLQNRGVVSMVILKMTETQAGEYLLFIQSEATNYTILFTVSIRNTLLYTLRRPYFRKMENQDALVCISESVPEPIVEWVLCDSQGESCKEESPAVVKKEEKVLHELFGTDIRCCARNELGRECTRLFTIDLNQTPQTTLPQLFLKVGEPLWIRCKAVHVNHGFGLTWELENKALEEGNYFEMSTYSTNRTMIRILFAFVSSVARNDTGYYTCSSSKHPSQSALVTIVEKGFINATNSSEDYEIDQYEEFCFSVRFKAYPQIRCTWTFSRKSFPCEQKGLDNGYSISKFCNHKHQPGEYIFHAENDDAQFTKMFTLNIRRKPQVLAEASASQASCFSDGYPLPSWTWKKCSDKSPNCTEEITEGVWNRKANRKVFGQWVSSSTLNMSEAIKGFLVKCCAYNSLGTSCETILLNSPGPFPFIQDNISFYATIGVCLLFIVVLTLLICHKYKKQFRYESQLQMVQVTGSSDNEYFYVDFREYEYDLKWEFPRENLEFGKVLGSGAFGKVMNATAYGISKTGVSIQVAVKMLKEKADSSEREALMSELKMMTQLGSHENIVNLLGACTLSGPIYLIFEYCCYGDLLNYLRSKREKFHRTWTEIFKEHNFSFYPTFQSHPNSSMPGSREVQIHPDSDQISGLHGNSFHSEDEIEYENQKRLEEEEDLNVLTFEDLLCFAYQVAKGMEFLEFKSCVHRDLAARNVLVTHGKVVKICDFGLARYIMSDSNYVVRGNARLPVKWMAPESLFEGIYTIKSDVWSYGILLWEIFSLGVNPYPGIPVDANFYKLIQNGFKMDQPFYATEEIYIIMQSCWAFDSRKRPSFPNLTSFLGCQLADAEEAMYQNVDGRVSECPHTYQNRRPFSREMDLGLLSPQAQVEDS

[6] = target: Vascular endothelial growth factor receptor 3 (Homo sapiens) (UniProt P35916); conditions: at 0.1 µM
[7] = target: Vascular endothelial growth factor receptor 3 (Homo sapiens) (UniProt P35916); conditions: at 1 µM
[8] = target: Macrophage colony-stimulating factor 1 receptor (Homo sapiens) (UniProt P07333); conditions: at 0.1 µM
[9] = target: Macrophage colony-stimulating factor 1 receptor (Homo sapiens) (UniProt P07333); conditions: at 1 µM
[10] = target: Tyrosine-protein kinase Fyn (Homo sapiens) (UniProt P06241); conditions: at 0.1 µM
Tyrosine-protein kinase Fyn (Homo sapiens), sequence (P06241 2-537 limits assumed): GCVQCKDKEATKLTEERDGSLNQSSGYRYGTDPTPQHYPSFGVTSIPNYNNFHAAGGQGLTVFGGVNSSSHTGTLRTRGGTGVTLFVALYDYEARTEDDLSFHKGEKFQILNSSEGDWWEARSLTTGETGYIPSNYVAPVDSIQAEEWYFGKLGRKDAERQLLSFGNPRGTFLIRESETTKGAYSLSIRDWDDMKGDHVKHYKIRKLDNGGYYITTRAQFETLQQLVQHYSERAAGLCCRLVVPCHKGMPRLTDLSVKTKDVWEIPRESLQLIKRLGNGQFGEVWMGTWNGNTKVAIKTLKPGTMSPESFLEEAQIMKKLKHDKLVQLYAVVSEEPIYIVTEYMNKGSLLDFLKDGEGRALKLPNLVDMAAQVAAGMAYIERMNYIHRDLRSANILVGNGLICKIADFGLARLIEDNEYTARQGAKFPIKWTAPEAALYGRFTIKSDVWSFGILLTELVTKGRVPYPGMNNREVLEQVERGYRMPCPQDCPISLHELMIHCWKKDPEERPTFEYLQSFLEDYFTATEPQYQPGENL

Serine/threonine-protein kinase PLK1 (Homo sapiens), sequence (P53350 whole entry): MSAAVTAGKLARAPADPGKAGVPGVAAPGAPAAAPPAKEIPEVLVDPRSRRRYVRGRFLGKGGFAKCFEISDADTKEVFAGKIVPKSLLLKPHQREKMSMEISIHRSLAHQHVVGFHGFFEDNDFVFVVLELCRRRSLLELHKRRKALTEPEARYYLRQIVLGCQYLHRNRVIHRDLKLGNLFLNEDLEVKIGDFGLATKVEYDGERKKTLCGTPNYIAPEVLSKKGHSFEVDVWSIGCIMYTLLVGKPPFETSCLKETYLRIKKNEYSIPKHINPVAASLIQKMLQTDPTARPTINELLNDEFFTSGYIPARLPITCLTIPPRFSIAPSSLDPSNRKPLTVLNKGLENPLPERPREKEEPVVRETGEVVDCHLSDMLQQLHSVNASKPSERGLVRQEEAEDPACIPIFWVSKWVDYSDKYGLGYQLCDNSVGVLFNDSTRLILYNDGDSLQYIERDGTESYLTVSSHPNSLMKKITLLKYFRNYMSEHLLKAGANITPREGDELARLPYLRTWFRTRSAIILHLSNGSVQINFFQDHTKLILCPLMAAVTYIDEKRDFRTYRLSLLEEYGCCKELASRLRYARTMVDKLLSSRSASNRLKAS
Macrophage colony-stimulating factor 1 receptor (Homo sapiens), sequence (P07333 whole entry): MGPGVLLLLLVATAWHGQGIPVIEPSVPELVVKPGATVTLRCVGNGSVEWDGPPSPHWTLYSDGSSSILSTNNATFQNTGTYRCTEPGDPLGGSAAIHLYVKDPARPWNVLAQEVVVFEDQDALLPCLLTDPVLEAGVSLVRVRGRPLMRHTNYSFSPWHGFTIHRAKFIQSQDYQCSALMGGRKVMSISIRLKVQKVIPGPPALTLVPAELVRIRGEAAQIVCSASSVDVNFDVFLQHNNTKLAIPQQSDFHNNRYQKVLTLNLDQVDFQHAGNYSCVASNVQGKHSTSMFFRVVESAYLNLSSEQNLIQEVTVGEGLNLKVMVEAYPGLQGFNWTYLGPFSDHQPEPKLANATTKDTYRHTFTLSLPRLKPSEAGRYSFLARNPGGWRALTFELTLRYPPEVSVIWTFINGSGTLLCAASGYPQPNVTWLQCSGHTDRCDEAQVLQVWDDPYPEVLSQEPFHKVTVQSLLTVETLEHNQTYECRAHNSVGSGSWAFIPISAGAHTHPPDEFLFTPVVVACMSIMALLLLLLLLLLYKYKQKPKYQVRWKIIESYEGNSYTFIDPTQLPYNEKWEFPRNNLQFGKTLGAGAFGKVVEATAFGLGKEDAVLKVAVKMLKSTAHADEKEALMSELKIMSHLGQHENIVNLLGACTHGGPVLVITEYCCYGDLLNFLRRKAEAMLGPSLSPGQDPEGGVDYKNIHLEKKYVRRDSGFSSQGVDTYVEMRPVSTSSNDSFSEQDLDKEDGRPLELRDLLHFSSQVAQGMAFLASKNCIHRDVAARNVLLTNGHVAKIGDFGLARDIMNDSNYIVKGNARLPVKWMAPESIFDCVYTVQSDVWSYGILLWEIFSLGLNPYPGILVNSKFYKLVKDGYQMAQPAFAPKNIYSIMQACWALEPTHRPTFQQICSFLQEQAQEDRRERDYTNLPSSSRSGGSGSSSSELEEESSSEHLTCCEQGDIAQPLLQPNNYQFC
Vascular endothelial growth factor receptor 3 (Homo sapiens), sequence (P35916 whole entry): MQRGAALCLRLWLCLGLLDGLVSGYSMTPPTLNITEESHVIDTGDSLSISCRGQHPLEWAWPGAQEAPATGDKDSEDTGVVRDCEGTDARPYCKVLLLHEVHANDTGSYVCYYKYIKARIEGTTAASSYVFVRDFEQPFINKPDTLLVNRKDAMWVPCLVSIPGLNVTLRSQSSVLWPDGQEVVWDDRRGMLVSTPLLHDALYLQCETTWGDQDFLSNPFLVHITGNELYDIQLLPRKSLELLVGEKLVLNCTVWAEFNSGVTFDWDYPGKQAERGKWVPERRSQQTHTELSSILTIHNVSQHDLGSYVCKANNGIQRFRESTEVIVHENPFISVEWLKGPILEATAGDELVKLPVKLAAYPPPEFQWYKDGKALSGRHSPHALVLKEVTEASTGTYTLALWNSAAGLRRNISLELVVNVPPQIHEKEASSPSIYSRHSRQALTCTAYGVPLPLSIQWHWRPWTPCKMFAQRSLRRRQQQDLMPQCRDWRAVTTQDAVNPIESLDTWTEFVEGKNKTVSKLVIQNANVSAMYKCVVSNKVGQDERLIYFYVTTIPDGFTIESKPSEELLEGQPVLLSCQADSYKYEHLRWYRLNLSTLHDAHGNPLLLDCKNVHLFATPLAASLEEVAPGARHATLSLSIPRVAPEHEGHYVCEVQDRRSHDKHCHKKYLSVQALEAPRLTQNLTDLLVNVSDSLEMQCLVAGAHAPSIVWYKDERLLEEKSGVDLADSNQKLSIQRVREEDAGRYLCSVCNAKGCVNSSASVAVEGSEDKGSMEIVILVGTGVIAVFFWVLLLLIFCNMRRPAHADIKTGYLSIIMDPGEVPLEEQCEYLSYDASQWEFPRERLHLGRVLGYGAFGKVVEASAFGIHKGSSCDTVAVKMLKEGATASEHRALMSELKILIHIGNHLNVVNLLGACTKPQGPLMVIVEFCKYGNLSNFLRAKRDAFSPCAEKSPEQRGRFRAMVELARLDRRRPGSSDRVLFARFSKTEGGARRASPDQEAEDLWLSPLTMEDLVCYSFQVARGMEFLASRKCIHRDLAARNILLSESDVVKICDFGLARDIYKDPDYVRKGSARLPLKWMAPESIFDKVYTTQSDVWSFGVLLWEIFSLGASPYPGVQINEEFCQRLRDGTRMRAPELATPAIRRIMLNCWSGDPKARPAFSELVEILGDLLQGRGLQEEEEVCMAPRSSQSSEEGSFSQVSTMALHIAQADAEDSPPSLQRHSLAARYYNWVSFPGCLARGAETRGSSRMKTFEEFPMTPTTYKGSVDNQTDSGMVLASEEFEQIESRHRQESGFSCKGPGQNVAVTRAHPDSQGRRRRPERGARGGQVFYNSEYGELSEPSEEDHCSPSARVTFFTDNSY

| Structure (SMILES) | inhibition [1] | inhibition [2] | inhibition [3] | inhibition [4] | inhibition [5] | inhibition [6] | inhibition [7] | inhibition [8] | inhibition [9] | inhibition [10] |
| --- | --- | --- | --- | --- | --- | --- | --- | --- | --- | --- |
| Nc1nc(-c2ccc3c(c2)C(=Cc2cc(Br)c(O)c(Br)c2)C(=O)N3)cs1 | 8.59% | 0.43% | 3.62% | 2.39% | 3.47% | 4.68% | 6.47% | -1.81% | 2.56% | -0.03% |
| CC1=C(C(=O)Nc2ccc3[nH]ncc3c2)C(c2ccc(Cl)c(Cl)c2)CC(=O)N1 (stereo unspecified) | 3.13% | 2.57% | 1.43% | 2.15% | 0.84% | -2.61% | 1% | -0.52% | 1.97% | 1.91% |
| Cn1cc(C=C2C(=O)Nc3cccnc32)c2ccccc21 | 4.67% | 2.71% | 1.58% | 9.66% | 77.5% | 4.88% | 30.3% | 6.48% | 30.9% | 4.64% |
| c1cnn2ncc(-c3ccnc(Nc4ccc5c(c4)OCCO5)n3)c2c1 | 49.9% | 8.35% | 29.4% | 11.9% | 36.1% | 8.6% | 21.8% | 44.5% | 85.7% | 1.57% |
| CCn1c(-c2nonc2N)nc2cncc(C(=O)N3CCNCC3)c21 | 5.61% | 5.97% | 14.3% | 12.2% | -1.93% | 5.86% | 7.52% | 4.42% | 5.74% | 2.61% |
| Cc1cc(O)cc(C)c1/C=C/c1cncc(-c2nn[nH]n2)c1 | 8.64% | 3.41% | 4.38% | 7.11% | -0.25% | -9.76% | – | 8.02% | 36.1% | 3.99% |
| COc1cccc(-n2ncc3c(N/N=C/c4cccc(F)c4)ncnc32)c1 | 3.11% | 3.32% | 3.39% | 6.88% | 14.1% | -8.81% | -1.89% | -0.57% | 3.43% | 4.02% |
| COc1ccc(-c2ccncc2)cc1C(N)=O | 2.67% | 5.64% | 6.97% | 5.37% | 3.51% | 3.2% | 2% | 2.6% | 5.33% | 2.01% |
| NS(=O)(=O)c1ccc(N/N=C2\C(=O)Nc3ccc(C(=O)NCCc4c[nH]cn4)cc32)cc1 | 10.4% | 5.66% | 10.8% | 37.9% | 48% | 6.93% | 26.4% | – | 15.4% | 3.46% |
| O=C1NC(=O)C(c2cccc(Cl)c2)=C1Nc1ccc(O)c(Cl)c1 | 8.97% | 2.84% | 3.21% | 2.22% | 3.58% | 1.15% | 13.3% | 5.89% | 46.8% | 2.3% |
| COc1ccc(COc2ccc(Cc3cnc(N)nc3N)cc2OC)cc1 | -4.1% | 0.21% | 3.71% | -2.66% | -1.91% | -2.95% | -0.86% | – | – | 0.22% |
| CCn1c(-c2nonc2N)nc2c(C#CC(C)(C)O)nc(CN3CCCC3)cc21 | 3.04% | -0.39% | -1.2% | 1.71% | 0.63% | 0.61% | 5.17% | -0.03% | 2.57% | 2.94% |
| COc1cc(C)c(NC(=O)CN(C)C)cc1Nc1nc(Nc2cccc(F)c2C(N)=O)c2cc[nH]c2n1 | 2.11% | 70.5% | 92.2% | 24.2% | 4.71% | -3.04% | 1.77% | 3.71% | 26.6% | 1.54% |
| Nc1ncnc2occ(-c3ccc(NC(=O)Nc4cccc(C(F)(F)F)c4)cc3)c12 | 17.9% | 4.84% | 5.99% | 7.86% | 34.6% | 53% | 99.6% | 98.1% | 78% | 3.58% |
